From ChEMBL document CHEMBL4296182, “CO-ADD screening of NIH NCI Diversity Set V”
For part of these data: Entries with a potency or affinity are not part of this list.

Columns and labels:
Staphylococcus aureus = assay: Antibacterial activity against Staphylococcus aureus MRSA ATCC 43300 (CO-ADD:GP_020); MIC in CAMBH media using NBS plates, by Resazurin F(560/590); format: functional; details: Concentration 20 uM, ASSAY_TEST Inhibition of Bacterial Growth, detection method Resazurin, Fluorescence (ex560/em590), MEDIA CAMHB, plate type 384well, CORNING #3640, time 18 hr
Acinetobacter baumannii = assay: Antibacterial activity against Acinetobacter baumannii ATCC 19606 (CO-ADD:GN_034); MIC in CAMBH media using NBS plates, by Resazurin F(560/590); format: functional; details: Concentration 20 uM, ASSAY_TEST Inhibition of Bacterial Growth, detection method Resazurin, Fluorescence (ex560/em590), MEDIA CAMHB, plate type 384well, CORNING #3640, time 18 hr
Escherichia coli = assay: Antibacterial activity against Escherichia coli ATCC 25922 (CO-ADD:GN_001); MIC in CAMBH media using NBS plates, by Resazurin F(560/590); format: functional; details: Concentration 20 uM, ASSAY_TEST Inhibition of Bacterial Growth, detection method Resazurin, Fluorescence (ex560/em590), MEDIA CAMHB, plate type 384well, CORNING #3640, time 18 hr
Klebsiella pneumoniae = details: Concentration 20 uM; ASSAY_TEST Inhibition of Bacterial Growth; detection method Absorption (OD600); MEDIA CAMHB; plate type 384well; NBS; CORNING #3640; time 18 hr
Candida albicans = details: 20 µM
Cryptococcus neoformans = details: Concentration 20 uM; ASSAY_TEST Inhibition of Fungal Growth; detection method Resazurin; Absorption (OD600-OD570); plate type 384well; NBS; CORNING #3640

With `CCOC(=O)Cc1cc(=O)[nH]n(-c2ccccc2)c1=O` as the compound, how does the Inhibition (Staphylococcus aureus) read?
Its Inhibition is 5.46%.

And the Inhibition (Acinetobacter baumannii)?
Its Inhibition is 4.69%.

And the Inhibition (Escherichia coli)?
Its Inhibition is 13.24%.

And the Inhibition (Klebsiella pneumoniae)?
Its Inhibition is 12.15%.

And the Inhibition (Candida albicans)?
The Inhibition was 4.43%.

And the Inhibition (Cryptococcus neoformans)?
Its Inhibition is -10.57%.

Which Inhibition (Staphylococcus aureus) does the source give for `Cc1nc(N)nc(Cl)c1CCC1OCCO1` here?
Its Inhibition is 7.04%.

And the Inhibition (Acinetobacter baumannii)?
Its Inhibition is -8.91%.

And the Inhibition (Escherichia coli)?
Its Inhibition is 8.75%.

And the Inhibition (Klebsiella pneumoniae)?
The Inhibition was 6.29%.

And the Inhibition (Candida albicans)?
Its Inhibition is 2.66%.

And the Inhibition (Cryptococcus neoformans)?
Its Inhibition is -6.74%.

With `CC(C)c1cc(C(C)C)n2nc(N)nc2n1` as the compound, how does the Inhibition (Staphylococcus aureus) read?
The Inhibition was 6.67%.

What about the Inhibition (Acinetobacter baumannii) of the same compound?
Its Inhibition is 8.95%.

What about the Inhibition (Escherichia coli) of the same compound?
Its Inhibition is 5.1%.

What about the Inhibition (Klebsiella pneumoniae) of the same compound?
Its Inhibition is 0.39%.

And the Inhibition (Candida albicans)?
Its Inhibition is -0.42%.

And the Inhibition (Cryptococcus neoformans)?
Its Inhibition is -7.51%.

What does the source list for `Brc1csc2ncccc12`?
Inhibition (Staphylococcus aureus): 8.68%; Inhibition (Acinetobacter baumannii): 14.4%; Inhibition (Escherichia coli): -1.37%; Inhibition (Klebsiella pneumoniae): 10.17%; Inhibition (Candida albicans): 7.21%; Inhibition (Cryptococcus neoformans): -5.07%

With `COc1ccc(C(=S)N2CCN(c3ccccc3Cl)CC2)cc1OC` as the compound, how does the Inhibition (Staphylococcus aureus) read?
Its Inhibition is 21.01%.

What about the Inhibition (Acinetobacter baumannii) of the same compound?
Its Inhibition is 9.29%.

And the Inhibition (Escherichia coli)?
The Inhibition was 8.55%.

What about the Inhibition (Klebsiella pneumoniae) of the same compound?
The Inhibition was 6.8%.

What about the Inhibition (Candida albicans) of the same compound?
The Inhibition was 6.76%.

And the Inhibition (Cryptococcus neoformans)?
The Inhibition was -9.03%.

With `CCOc1ccc(S(=O)(=O)c2ccc(C)cc2)c2c1no[n+]2[O-]` as the compound, how does the Inhibition (Staphylococcus aureus) read?
The Inhibition was 12.11%.

And the Inhibition (Acinetobacter baumannii)?
The Inhibition was 5.81%.

And the Inhibition (Escherichia coli)?
Its Inhibition is 11.8%.

What about the Inhibition (Klebsiella pneumoniae) of the same compound?
The Inhibition was 9.49%.

What about the Inhibition (Candida albicans) of the same compound?
Its Inhibition is 1.5%.

And the Inhibition (Cryptococcus neoformans)?
Its Inhibition is -13.62%.

With `O=C(c1ccccc1)c1ccc(-c2ccc(O)cc2)cc1` as the compound, how does the Inhibition (Staphylococcus aureus) read?
The Inhibition was -4.49%.

What about the Inhibition (Acinetobacter baumannii) of the same compound?
Its Inhibition is -14.62%.

And the Inhibition (Escherichia coli)?
Its Inhibition is 8.24%.

What about the Inhibition (Klebsiella pneumoniae) of the same compound?
Its Inhibition is 15.69%.

What about the Inhibition (Candida albicans) of the same compound?
The Inhibition was 6.54%.

What about the Inhibition (Cryptococcus neoformans) of the same compound?
The Inhibition was -10.56%.

How did the Inhibition (Staphylococcus aureus) turn out when `CCSc1nc(C)cc(S)n1` was run?
The Inhibition was 8.56%.

And the Inhibition (Acinetobacter baumannii)?
Its Inhibition is -11.79%.

What about the Inhibition (Escherichia coli) of the same compound?
Its Inhibition is 13.36%.

What about the Inhibition (Klebsiella pneumoniae) of the same compound?
Its Inhibition is 13.31%.

And the Inhibition (Candida albicans)?
The Inhibition was 25.2%.

What about the Inhibition (Cryptococcus neoformans) of the same compound?
The Inhibition was -6%.

For `Nc1ncnc2c1ncn2C1OC(CO)C(O)C1N` (stereo not given), which Inhibition (Staphylococcus aureus) is on record?
Its Inhibition is -5.5%.

What about the Inhibition (Acinetobacter baumannii) of the same compound?
The Inhibition was -14.65%.

What about the Inhibition (Escherichia coli) of the same compound?
The Inhibition was 5.58%.

What about the Inhibition (Klebsiella pneumoniae) of the same compound?
The Inhibition was 3.14%.

And the Inhibition (Candida albicans)?
Its Inhibition is -0.11%.

What about the Inhibition (Cryptococcus neoformans) of the same compound?
Its Inhibition is -5.11%.

What does the source list for `CC(=C/c1ccccc1)/C=C1/NC(=S)NC1=O`?
Inhibition (Staphylococcus aureus): 2.65%; Inhibition (Acinetobacter baumannii): 4.35%; Inhibition (Escherichia coli): -0.7%; Inhibition (Klebsiella pneumoniae): 10.87%; Inhibition (Candida albicans): 2.17%; Inhibition (Cryptococcus neoformans): -5.48%

Which results are given for `CCCCOc1ccc(Nc2cc(Cl)ccc2C(=O)O)cn1`?
Inhibition (Staphylococcus aureus): 11.44%; Inhibition (Acinetobacter baumannii): 0.16%; Inhibition (Escherichia coli): 4.02%; Inhibition (Klebsiella pneumoniae): 9.69%; Inhibition (Candida albicans): 10.4%; Inhibition (Cryptococcus neoformans): -7.88%

Which results are given for `Cc1cccnc1N=C(S)Nc1ncccc1C`?
Inhibition (Staphylococcus aureus): 10.58%; Inhibition (Acinetobacter baumannii): 20.87%; Inhibition (Escherichia coli): 9.06%; Inhibition (Klebsiella pneumoniae): 23.76%; Inhibition (Candida albicans): 3.55%; Inhibition (Cryptococcus neoformans): -10.6%

Which Inhibition (Staphylococcus aureus) does the source give for `CC(=O)Oc1c(C)c(OC(C)=O)c2c(c1C(C)=O)OC1CC(=O)C(C(C)=O)=C(O)C21C` (stereo not given) here?
The Inhibition was 13.8%.

And the Inhibition (Acinetobacter baumannii)?
The Inhibition was -11.04%.

And the Inhibition (Escherichia coli)?
Its Inhibition is 18.15%.

And the Inhibition (Klebsiella pneumoniae)?
The Inhibition was 8.45%.

What about the Inhibition (Candida albicans) of the same compound?
The Inhibition was 3.77%.

What about the Inhibition (Cryptococcus neoformans) of the same compound?
The Inhibition was -8.61%.

With `CC(C)(C)c1ccc(C(=O)N2CCOC23CCCCC3)cc1` as the compound, how does the Inhibition (Staphylococcus aureus) read?
The Inhibition was 6.69%.

And the Inhibition (Acinetobacter baumannii)?
Its Inhibition is 7.06%.

And the Inhibition (Escherichia coli)?
Its Inhibition is 4.56%.

And the Inhibition (Klebsiella pneumoniae)?
Its Inhibition is 2.74%.

What about the Inhibition (Candida albicans) of the same compound?
Its Inhibition is 2.86%.

And the Inhibition (Cryptococcus neoformans)?
Its Inhibition is -8.62%.

With `Cc1c(Cl)cccc1NC(=O)CC1Sc2ccccc2NC1=O` (stereo not given) as the compound, how does the Inhibition (Staphylococcus aureus) read?
Its Inhibition is 7.76%.

What about the Inhibition (Acinetobacter baumannii) of the same compound?
Its Inhibition is 13.12%.

What about the Inhibition (Escherichia coli) of the same compound?
Its Inhibition is -17.77%.

And the Inhibition (Klebsiella pneumoniae)?
Its Inhibition is 3.05%.

And the Inhibition (Candida albicans)?
Its Inhibition is 8.03%.

What about the Inhibition (Cryptococcus neoformans) of the same compound?
Its Inhibition is 45.43%.

What does the source list for `CC(=O)[C@@]1(O)[C@H](C)C[C@H]2[C@@H]3C=C(C)C4=Cc5c(cnn5-c5ccccc5)C[C@]4(C)[C@H]3[C@@H](O)C[C@@]21C`?
Inhibition (Staphylococcus aureus): 3.25%; Inhibition (Acinetobacter baumannii): -8.97%; Inhibition (Escherichia coli): 7.95%; Inhibition (Klebsiella pneumoniae): 0.96%; Inhibition (Candida albicans): 4.25%; Inhibition (Cryptococcus neoformans): -3.62%

Which results are given for `c1ccc(CSc2nc3c[nH]cnc-3n2)cc1`?
Inhibition (Staphylococcus aureus): 8.72%; Inhibition (Acinetobacter baumannii): -4.41%; Inhibition (Escherichia coli): 6.08%; Inhibition (Klebsiella pneumoniae): 8.84%; Inhibition (Candida albicans): 0.41%; Inhibition (Cryptococcus neoformans): 13.03%

How did the Inhibition (Staphylococcus aureus) turn out when `CN(C)c1ccc(C(c2ccc(N(C)C)cc2)c2ccc([N+](=O)[O-])cc2)cc1` was run?
Its Inhibition is 15.85%.

And the Inhibition (Acinetobacter baumannii)?
Its Inhibition is 11.72%.

What about the Inhibition (Escherichia coli) of the same compound?
Its Inhibition is -1.1%.

What about the Inhibition (Klebsiella pneumoniae) of the same compound?
The Inhibition was 17.42%.

What about the Inhibition (Candida albicans) of the same compound?
The Inhibition was 2.89%.

And the Inhibition (Cryptococcus neoformans)?
The Inhibition was -7.55%.

For `O=C(Nc1ccc(C(=O)O)c(O)c1)c1ccccc1` [BENZOYLPAS], which Inhibition (Staphylococcus aureus) is on record?
The Inhibition was -3.42%.

And the Inhibition (Acinetobacter baumannii)?
Its Inhibition is -17.37%.

What about the Inhibition (Escherichia coli) of the same compound?
The Inhibition was 4.17%.

What about the Inhibition (Klebsiella pneumoniae) of the same compound?
Its Inhibition is 3.36%.

What about the Inhibition (Candida albicans) of the same compound?
The Inhibition was 6.26%.

What about the Inhibition (Cryptococcus neoformans) of the same compound?
Its Inhibition is -5.98%.

How did the Inhibition (Staphylococcus aureus) turn out when `CCSc1nc(O)cc(O)n1` was run?
Its Inhibition is 23.71%.

What about the Inhibition (Acinetobacter baumannii) of the same compound?
The Inhibition was -7.74%.

What about the Inhibition (Escherichia coli) of the same compound?
The Inhibition was 11.78%.

And the Inhibition (Klebsiella pneumoniae)?
The Inhibition was 13.65%.

What about the Inhibition (Candida albicans) of the same compound?
The Inhibition was 4.28%.

What about the Inhibition (Cryptococcus neoformans) of the same compound?
Its Inhibition is 3.85%.
